Among the data in PubChem BioAssay (NCI) are growth values, retold here.

Structures are written as SMILES. Compounds without any hit were thinned out: in the full panel of roughly 83,000, 20% have a hit.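 Step 1: grow cells in 96-well plates. Step 2: add test compound at a single concentration. Step 3: incubate 48 h. Step 4: record percent growth.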 Values without a mark were called inactive. Calls of active or inactive are those of the source. How the source made its calls: active means growth percent below 10; inactive means the rest.

Test systems include RPMI-8226 leukemia; OVCAR-8 ovarian; OVCAR-5 ovarian; OVCAR-4 ovarian; SK-OV-3 ovarian; IGROV1 ovarian; OVCAR-3 ovarian; HS 578T breast; NCI/ADR-RES ovarian; T-47D breast; BT-549 breast; MDA-MB-435 melanoma; SW-620 colon; MCF7 breast; HCT-116 colon; HCC-2998 colon; KM12 colon.
Experiment in all cases: NCI-60 one-dose screen, 48 h (100 = growth as untreated, 0 = no growth, -100 = all killed)
Conditions in all cases: 10 µM

In the case of `CC(=O)OCc1cc(-c2nc3ccccc3[nH]c2=O)nn1-c1ccc(Cl)cc1`, the growth in the assay with RPMI-8226 leukemia is 89.1%; in the assay on OVCAR-8 ovarian it was 95.4%; in the assay on OVCAR-5 ovarian, 99.6%; in the assay with OVCAR-4 ovarian, 96.1%; with SK-OV-3 ovarian it was 100%; in the assay with IGROV1 ovarian, 93.2%. The growth in the assay on OVCAR-3 ovarian is 116%; with HS 578T breast it was 100%; with NCI/ADR-RES ovarian it was 90.9%; with T-47D breast, 92.7%; in the assay on BT-549 breast it was 102%; in the assay with MDA-MB-435 melanoma it was 99.7%. Besides, the growth in the assay on SW-620 colon is 111%; in the assay with MCF7 breast, 85.9%; in the assay on HCT-116 colon it was 100%; in the assay on HCC-2998 colon, 87%; in the assay with KM12 colon, 108%.

For `COc1ccc(-c2nn(-c3cccc(NC(=O)Nc4ccc(Cl)c(C(F)(F)F)c4)c3)cc2-c2ccncc2)cc1Cl`, the growth is -19.2% (active) in the assay with RPMI-8226 leukemia; 1.48% (active) with OVCAR-8 ovarian; 39.8% in the assay on OVCAR-5 ovarian; 21.7% with OVCAR-4 ovarian; 16.7% with SK-OV-3 ovarian; 15.7% in the assay on IGROV1 ovarian. In addition, the growth in the assay with OVCAR-3 ovarian is -2.03% (active); in the assay with HS 578T breast it was 33.8%; with NCI/ADR-RES ovarian it was 9.26% (active); in the assay on T-47D breast, -6.17% (active); with BT-549 breast, 11.2%; in the assay with MDA-MB-435 melanoma, -24.3% (active). Further, the growth in the assay on SW-620 colon is 17.7%; in the assay with MCF7 breast, 1.57% (active); in the assay with HCT-116 colon it was 8.61% (active); in the assay on HCC-2998 colon, 37.7%; with KM12 colon, 4% (active).

For `O=C(N/N=C\c1cc(Cl)ccc1[N+](=O)[O-])c1ccco1`, the growth with RPMI-8226 leukemia is 109%; in the assay on OVCAR-8 ovarian, 101%; in the assay with OVCAR-5 ovarian it was 118%; in the assay with OVCAR-4 ovarian it was 105%; in the assay with SK-OV-3 ovarian, 130%; in the assay on IGROV1 ovarian, 127%. Also, the growth was 107% in the assay with OVCAR-3 ovarian; 100% in the assay with HS 578T breast; 100% with NCI/ADR-RES ovarian; 83.7% in the assay on T-47D breast; 101% in the assay with BT-549 breast; 100% in the assay on MDA-MB-435 melanoma. In addition, the growth with SW-620 colon is 102%; in the assay on MCF7 breast, 57%; with HCT-116 colon, 113%; with HCC-2998 colon it was 103%; with KM12 colon, 102%.

Regarding `CCN(CC)CCSCCN(CC)CC`, the growth in the assay with RPMI-8226 leukemia was 105%; with OVCAR-8 ovarian, 101%; in the assay on OVCAR-5 ovarian, 94.3%; with OVCAR-4 ovarian it was 96.4%; in the assay on SK-OV-3 ovarian it was 98.9%; in the assay on IGROV1 ovarian, 109%. In addition, the growth is 108% in the assay with OVCAR-3 ovarian; 106% in the assay on HS 578T breast; 108% in the assay on NCI/ADR-RES ovarian; 94% with T-47D breast; 105% in the assay with BT-549 breast; 101% with MDA-MB-435 melanoma. Moreover, the growth in the assay with SW-620 colon was 99.2%; in the assay with MCF7 breast, 99.1%; in the assay with HCT-116 colon, 107%; in the assay on HCC-2998 colon, 119%; with KM12 colon, 107%.

For the compound `FC(F)(F)c1ccc2nc(-c3nc(-c4ccccc4)n4ccccc34)[nH]c2c1`, the growth is 51.6% in the assay with RPMI-8226 leukemia; 17.3% in the assay with OVCAR-8 ovarian; 85.6% in the assay with OVCAR-5 ovarian; -3.4% (active) in the assay with OVCAR-4 ovarian; 52.8% in the assay with SK-OV-3 ovarian; 67.7% in the assay with IGROV1 ovarian. Moreover, the growth is 79.1% in the assay on OVCAR-3 ovarian; 103% in the assay on HS 578T breast; 44.4% with NCI/ADR-RES ovarian; 48.3% in the assay on T-47D breast; 85.9% in the assay with BT-549 breast; 87.5% in the assay on MDA-MB-435 melanoma. Besides, the growth is 72% in the assay on SW-620 colon; 38.3% with MCF7 breast; 8.85% (active) in the assay with HCT-116 colon; 82.6% with HCC-2998 colon; 52.4% with KM12 colon.

`CCCCCCc1cc(N=Nc2ccc(S(=O)(=O)Nc3cc(C)nc(C)n3)cc2)c(O)cc1O`: the growth with RPMI-8226 leukemia was 95.5%; with OVCAR-8 ovarian, 99.7%; in the assay on OVCAR-5 ovarian it was 113%; with OVCAR-4 ovarian it was 108%; with SK-OV-3 ovarian, 101%; in the assay with IGROV1 ovarian, 96.2%. For the same compound, the growth in the assay with OVCAR-3 ovarian is 109%; with HS 578T breast it was 110%; in the assay with NCI/ADR-RES ovarian it was 99.9%; with T-47D breast it was 93.9%; in the assay with BT-549 breast, 89.9%; in the assay with MDA-MB-435 melanoma, 100%. The growth in the assay on SW-620 colon was 113%; with MCF7 breast, 92.7%; with HCT-116 colon it was 86.3%; in the assay on HCC-2998 colon, 101%; in the assay on KM12 colon, 104%.

Regarding `COc1ccc(-c2nc3sc(C4CC4)nn3c2/C=C2/C(=O)Nc3ccc(OC)cc32)cc1`, the growth in the assay with RPMI-8226 leukemia was 58%; in the assay on OVCAR-8 ovarian it was 76.7%; in the assay with OVCAR-5 ovarian, 89.5%; in the assay on OVCAR-4 ovarian it was 44.6%; in the assay on SK-OV-3 ovarian, 50.9%; in the assay on IGROV1 ovarian, 81.5%. Also, the growth is 79.7% in the assay on OVCAR-3 ovarian; 25.3% in the assay with HS 578T breast; 77.2% in the assay with NCI/ADR-RES ovarian; 68.7% in the assay on T-47D breast; 40.1% with BT-549 breast; 61.6% in the assay with MDA-MB-435 melanoma. In addition, the growth was 77.7% with SW-620 colon; 30.1% with MCF7 breast; 66.3% in the assay with HCT-116 colon; 104% in the assay with HCC-2998 colon; 77.8% with KM12 colon.

For the compound `COc1ccc(-c2nn(-c3cccc(NC(=O)c4cccc(C(F)(F)F)c4)c3)cc2-c2ccncc2)cc1Cl`, the growth with RPMI-8226 leukemia is 6.49% (active); in the assay with OVCAR-8 ovarian it was 33%; with OVCAR-5 ovarian it was 55.8%; in the assay with OVCAR-4 ovarian, 60.7%; in the assay with SK-OV-3 ovarian, 37.8%; in the assay with IGROV1 ovarian, 42.4%. The growth is 11.9% in the assay with OVCAR-3 ovarian; 24.9% in the assay on HS 578T breast; 15.2% in the assay on NCI/ADR-RES ovarian; 18.6% with T-47D breast; 35% in the assay on BT-549 breast; -67.9% (active) in the assay with MDA-MB-435 melanoma. Moreover, the growth is 36% with SW-620 colon; 9.92% (active) with MCF7 breast; 14.5% in the assay on HCT-116 colon; 33.6% in the assay with HCC-2998 colon; 15.4% with KM12 colon.

Regarding `CCCCN(CCCC)c1cc(C(=O)CCCCCN)c2ccccc2n1`, the growth is -67.9% (active) with RPMI-8226 leukemia; 9.35% (active) in the assay on OVCAR-8 ovarian; 105% in the assay on OVCAR-5 ovarian; 100% in the assay on OVCAR-4 ovarian; 101% in the assay on SK-OV-3 ovarian; -73.6% (active) with IGROV1 ovarian. For the same compound, the growth with OVCAR-3 ovarian was -96.9% (active); in the assay with HS 578T breast, 96%; with NCI/ADR-RES ovarian, 71.6%; with T-47D breast, 92.9%; in the assay on BT-549 breast, 68.2%; in the assay with MDA-MB-435 melanoma it was -52.1% (active). Further, the growth is 39.8% in the assay with SW-620 colon; 40% with MCF7 breast; -95.6% (active) in the assay with HCT-116 colon; -31.4% (active) in the assay on HCC-2998 colon; -93.3% (active) with KM12 colon.
